# Several values for one entry are separate records, joined by “and”; a condition that tells them apart may be missing. Equal values may be shown once. Results filed as inconclusive are left out. Where a call stands in place of a potency, no number is given. Activity calls are given as the source filed them. Unless noted, calls come from the whole dose curve.
# Assays:
# [1] = biological target: Glucocorticoid receptor (Homo sapiens) (UniProt P04150); assay: qHTS assay for small molecule agonists of glucocorticoid receptor signaling (AID 588532; active = well fitted curve in the direction sought with a large enough effect in the signal ratio, with a control signal flat; the % refers to the signal ratio); conditions: HeLa MMTV-bla, beta-lactamase ratio, agonist, 18 h; stronger effect = higher value; percent of dexamethasone control, DMSO zero
# Procedure, shortened: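 Cells were plated and rested 3-5 h at 37 C, compounds were added in titration and incubated 18 h, then CCF4 substrate was loaded for 2 h at RT before reading blue/green fluorescence. EC50 came from Hill-equation fitting.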
# [2] = biological target: Glucocorticoid receptor (Homo sapiens) (UniProt P04150); assay: qHTS assay for small molecule antagonists of glucocorticoid receptor signaling (AID 588533; active = well fitted inhibition curve with a large enough effect in the signal ratio, with a control signal flat, not every such curve was filed as active; the % refers to the signal ratio;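 note: cells stimulated with 2 nM dexamethasone as agonist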)
# Procedure, shortened: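 Antagonist-mode qHTS: compound titrations added to GRE-bla HeLa cells, then dexamethasone 2 nM final; 18 h, 37 C. CCF4 FRET fluorescence normalized to dexamethasone and DMSO; IC50 from Hill fit.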
# [3] = qHTS assay for small molecule antagonists of peroxisome proliferator-activated receptor delta signaling (AID 588535; active = well fitted inhibition curve with a large enough effect in the signal ratio, with a control signal flat, not every such curve was filed as active; the % refers to the signal ratio;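 for max response: cells co-treated with a PPAR-delta agonist as stimulator during compound exposure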); conditions: HEK293T PPARd-UAS-bla, beta-lactamase FRET ratio, 18 h; 460 nm channel
# Procedure, shortened: (§1)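 Fluorescence from CCF4-loaded GeneBLAzer PPAR-delta-UAS-bla HEK293T cells (2 hrs RT loading) quantified reporter inhibition after an 18 hr, 37 C compound exposure across a titration.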
# [4] = biological target: Peroxisome proliferator-activated receptor delta (Homo sapiens) (UniProt Q03181); assay: as above
# Procedure, shortened: as §1
# [5] = biological target: Vitamin D3 receptor (Homo sapiens) (UniProt P11473); assay: qHTS assay for small molecule agonists of vitamin D receptor signaling (AID 588543)
# Procedure, shortened: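 Reporter cells (HEK293T, VDR-UAS-bla) were seeded in medium with 2% charcoal-stripped serum and incubated 5 h, then compounds in concentration series were added for 16 h at 37 °C. Stimulation was scaled between DMSO basal and 50 nM 1α,25-dihydroxyvitamin D3.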
# [6] = biological target: Thyroid hormone receptor beta (Homo sapiens) (UniProt P10828); assay: qHTS assay for small molecule agonists of thyroid hormone receptor beta signaling (AID 588545)
# Procedure, shortened: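 Beta-lactamase reporter activity under TR response element control is measured in HEK 293 cells after 18 hrs compound exposure. Signal is ratiometric CCF4 fluorescence, 460/530 nm.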
# [7] = biological target: Thyroid hormone receptor beta (Homo sapiens) (UniProt P10828); assay: qHTS assay for small molecule antagonists of thyroid hormone receptor beta signaling (AID 588547; active = well fitted inhibition curve with a large enough effect in the signal ratio, with a control signal flat, not every such curve was filed as active; the % refers to the signal ratio;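 note: cells stimulated with 0.4 nM T3 agonist during compound exposure; series mostly up to about 77 µM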); conditions: TR-UAS-bla HEK293, beta-lactamase ratio, antagonist mode, 18 h
# Procedure, shortened: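 TR-UAS-bla GripTite HEK293 cells in 2% charcoal/dextran FBS medium; compounds 0.59 nM to 92 uM with T3 at 0.4nM final, 18 h at 37 C. Beta-lactamase read by CCF4 fluorescence (460/530 nm); Hill fits gave IC50 and efficacy.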
# [8] = biological target: Bile acid receptor (Homo sapiens) (UniProt Q96RI1); assay: qHTS assay for small molecule antagonists of farnesoid X receptor signaling (AID 588526)
# Procedure, shortened: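 Antagonist mode: titrated compounds tested against chenodeoxycholic acid stimulation (normalized to 50 uM CDCA and DMSO) in GeneBLAzer HEK293T cells for 16 h. Beta-lactamase read by CCF4 fluorescence; IC50 from Hill fits.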
# [9] = biological target: Peroxisome proliferator-activated receptor gamma (Homo sapiens) (UniProt P37231); assay: qHTS assay for small molecule agonists of peroxisome proliferator-activated receptor gamma signaling (AID 588536; active = well fitted curve in the direction sought with a large enough effect in the signal ratio, with a control signal flat, not every such curve was filed as active; the % refers to the signal ratio)
# Procedure, shortened: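 Beta-lactamase reporter read-out: CCF4 fluorescence (ex 405, em 460/530 nm) after 2 h at RT. HEK293 GeneBLAzer cells were treated for 16 h at 37 C. Hill fits gave EC50 and efficacy versus 2 uM rosiglitazone (100%) and DMSO (0%).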
# [10] = biological target: Peroxisome proliferator-activated receptor gamma (Homo sapiens) (UniProt P37231); assay: qHTS assay for small molecule antagonists of peroxisome proliferator-activated receptor gamma signaling (AID 588537; active = well fitted inhibition curve with a large enough effect in the signal ratio, with a control signal flat, not every such curve was filed as active; the % refers to the signal ratio;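 note: reporter cells co-stimulated with 50 nM rosiglitazone agonist during compound treatment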)
# Procedure, shortened: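 Fluorescence at 460 and 530 nm (405 nm excitation) reported beta-lactamase cleavage of CCF4 after 2 h room-temperature loading. HEK293 reporter cells in 1% charcoal/dextran-treated FBS had received compound and rosiglitazone for 16 h.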
# [11] = qHTS assay for small molecule agonists of retinoid X receptor alpha signaling (AID 588544); conditions: HEK293T RXRa-UAS-bla, beta-lactamase reporter, 18 h; 530 nm emission
# [12] = biological target: Retinoic acid receptor RXR-alpha (Homo sapiens) (UniProt P19793); assay: as above
# [13] = qHTS assay for small molecule antagonists of retinoid X receptor alpha signaling (AID 588546; active = well fitted inhibition curve with a large enough effect in the signal ratio, with a control signal flat, not every such curve was filed as active; the % refers to the signal ratio;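 note: cells stimulated with 9-cis-retinoic acid as agonist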); conditions: HEK293T RXRa-UAS-bla, beta-lactamase ratio, antagonist mode; measured here: W530 green channel, cytotoxicity proxy
# Procedure, shortened: (§2)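 Beta-lactamase reporter inhibition, read as CCF4 fluorescence ratio (ex 405, em 460/530 nm) after 2 h at RT. HEK293T UAS-bla cells, 2500/well, were stimulated with 9-cis-RA at 500 or 100 nM final alongside test compound for 18 h at 37 C.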
# [14] = biological target: Retinoic acid receptor RXR-alpha (Homo sapiens) (UniProt P19793); assay: as above; conditions: HEK293T RXRa-UAS-bla, beta-lactamase ratio, antagonist mode
# Procedure, shortened: as §2
# [15] = biological target: Estrogen receptor (Homo sapiens) (UniProt P03372); assay: qHTS assay for small molecule agonists of estrogen receptor alpha signaling (AID 588514); note: nearly all actives have a fitted effect of over 70% in size; note: potency is the fitted concentration of half-maximal effect
# Procedure, shortened: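 Efficacy is expressed against 20 nM 17-beta-estradiol (100%) and DMSO basal (0%); EC50 from Hill equation. Assay: beta-lactamase reporter in ER-alpha-UAS-bla HEK 293 cells, 18 h compound incubation, CCF4 detection.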
# [16] = biological target: DNA dC->dU-editing enzyme APOBEC-3G (Homo sapiens) (UniProt Q9HC16); assay: qHTS for inhibitors of Vif-A3G interactions: Validation (AID 588379; active = well fitted inhibition curve with a large enough effect)
# Procedure, shortened: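 Yellow fluorescence (Ex 488, Em 500-530) of Vif-coexpressing HeLa A3G-eYFP cells, scanned by Acumen cytometer, reports blocked A3G degradation. Cells plated at 700/well overnight at 37 deg C before compound addition, then a further overnight compound incubation at 37 deg C.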
# Glucocorticoid receptor (Homo sapiens), sequence (P04150 whole entry, looked up): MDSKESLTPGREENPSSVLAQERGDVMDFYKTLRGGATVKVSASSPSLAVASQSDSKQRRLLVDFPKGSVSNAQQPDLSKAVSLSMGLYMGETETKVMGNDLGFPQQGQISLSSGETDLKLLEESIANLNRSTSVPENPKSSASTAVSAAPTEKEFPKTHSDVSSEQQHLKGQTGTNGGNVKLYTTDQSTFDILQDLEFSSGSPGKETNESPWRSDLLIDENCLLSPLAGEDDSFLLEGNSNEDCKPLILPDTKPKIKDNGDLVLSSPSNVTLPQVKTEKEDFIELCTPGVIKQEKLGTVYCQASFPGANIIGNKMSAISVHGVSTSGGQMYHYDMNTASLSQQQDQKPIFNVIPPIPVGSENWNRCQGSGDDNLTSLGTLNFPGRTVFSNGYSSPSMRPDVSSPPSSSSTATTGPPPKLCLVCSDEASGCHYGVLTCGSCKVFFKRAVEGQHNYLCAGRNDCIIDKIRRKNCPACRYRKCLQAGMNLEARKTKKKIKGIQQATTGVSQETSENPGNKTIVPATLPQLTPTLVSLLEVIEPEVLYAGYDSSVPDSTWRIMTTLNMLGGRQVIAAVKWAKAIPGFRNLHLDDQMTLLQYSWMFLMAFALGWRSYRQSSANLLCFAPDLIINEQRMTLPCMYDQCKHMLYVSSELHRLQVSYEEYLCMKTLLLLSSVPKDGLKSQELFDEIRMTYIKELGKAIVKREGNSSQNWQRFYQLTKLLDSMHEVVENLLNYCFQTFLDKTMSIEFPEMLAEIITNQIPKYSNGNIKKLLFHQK
# Vitamin D3 receptor (Homo sapiens), sequence (P11473 whole entry, looked up): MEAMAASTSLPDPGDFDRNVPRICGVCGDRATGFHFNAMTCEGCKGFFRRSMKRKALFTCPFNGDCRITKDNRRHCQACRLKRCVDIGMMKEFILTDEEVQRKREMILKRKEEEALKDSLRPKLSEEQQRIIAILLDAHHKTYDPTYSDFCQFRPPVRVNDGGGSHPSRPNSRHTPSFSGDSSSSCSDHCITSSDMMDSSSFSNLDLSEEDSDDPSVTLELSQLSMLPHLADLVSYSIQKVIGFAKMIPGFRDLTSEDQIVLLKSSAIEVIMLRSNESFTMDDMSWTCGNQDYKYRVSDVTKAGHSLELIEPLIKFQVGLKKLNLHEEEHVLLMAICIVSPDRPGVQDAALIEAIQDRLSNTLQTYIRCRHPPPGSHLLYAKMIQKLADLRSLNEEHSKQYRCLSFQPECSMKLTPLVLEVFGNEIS
# Peroxisome proliferator-activated receptor delta (Homo sapiens), sequence (Q03181 whole entry, looked up): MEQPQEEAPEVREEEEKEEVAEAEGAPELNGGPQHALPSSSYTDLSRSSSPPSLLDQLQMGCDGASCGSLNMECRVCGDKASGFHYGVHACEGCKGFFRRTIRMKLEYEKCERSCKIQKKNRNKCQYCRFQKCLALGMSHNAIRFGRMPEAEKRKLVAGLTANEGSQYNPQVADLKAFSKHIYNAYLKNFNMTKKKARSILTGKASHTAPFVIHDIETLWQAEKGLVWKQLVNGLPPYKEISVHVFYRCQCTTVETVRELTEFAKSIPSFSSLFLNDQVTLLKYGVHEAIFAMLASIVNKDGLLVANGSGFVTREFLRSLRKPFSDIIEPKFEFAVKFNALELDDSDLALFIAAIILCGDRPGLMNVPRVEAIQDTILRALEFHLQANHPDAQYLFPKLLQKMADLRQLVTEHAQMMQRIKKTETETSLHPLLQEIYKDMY
# Thyroid hormone receptor beta (Homo sapiens), sequence (P10828 whole entry, looked up): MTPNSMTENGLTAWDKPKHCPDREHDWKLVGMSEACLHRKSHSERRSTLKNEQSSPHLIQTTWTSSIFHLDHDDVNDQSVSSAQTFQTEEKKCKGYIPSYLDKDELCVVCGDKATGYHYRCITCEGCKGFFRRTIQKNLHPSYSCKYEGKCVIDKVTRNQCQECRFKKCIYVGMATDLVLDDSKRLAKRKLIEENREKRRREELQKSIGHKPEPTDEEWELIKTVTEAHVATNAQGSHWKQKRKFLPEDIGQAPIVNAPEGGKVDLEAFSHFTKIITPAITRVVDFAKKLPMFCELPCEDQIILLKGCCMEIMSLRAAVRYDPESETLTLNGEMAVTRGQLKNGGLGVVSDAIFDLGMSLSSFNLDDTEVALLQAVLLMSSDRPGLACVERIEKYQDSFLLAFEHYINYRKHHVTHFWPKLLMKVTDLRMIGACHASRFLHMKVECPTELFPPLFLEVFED
# Peroxisome proliferator-activated receptor gamma (Homo sapiens), sequence (P37231 whole entry, looked up): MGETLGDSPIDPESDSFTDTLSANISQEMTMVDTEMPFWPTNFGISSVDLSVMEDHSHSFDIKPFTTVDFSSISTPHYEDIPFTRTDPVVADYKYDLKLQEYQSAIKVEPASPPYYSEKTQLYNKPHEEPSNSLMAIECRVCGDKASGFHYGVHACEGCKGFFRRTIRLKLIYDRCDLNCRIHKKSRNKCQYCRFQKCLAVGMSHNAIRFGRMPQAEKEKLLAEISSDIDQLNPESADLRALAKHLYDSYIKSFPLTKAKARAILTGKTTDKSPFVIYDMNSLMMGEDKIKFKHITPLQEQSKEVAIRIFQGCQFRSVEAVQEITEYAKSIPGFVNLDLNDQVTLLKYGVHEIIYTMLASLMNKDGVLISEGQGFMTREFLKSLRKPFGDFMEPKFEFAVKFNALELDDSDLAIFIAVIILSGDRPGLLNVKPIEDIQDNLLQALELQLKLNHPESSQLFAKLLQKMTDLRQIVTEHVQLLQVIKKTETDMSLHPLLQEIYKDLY
# DNA dC->dU-editing enzyme APOBEC-3G (Homo sapiens), sequence (Q9HC16 whole entry, looked up): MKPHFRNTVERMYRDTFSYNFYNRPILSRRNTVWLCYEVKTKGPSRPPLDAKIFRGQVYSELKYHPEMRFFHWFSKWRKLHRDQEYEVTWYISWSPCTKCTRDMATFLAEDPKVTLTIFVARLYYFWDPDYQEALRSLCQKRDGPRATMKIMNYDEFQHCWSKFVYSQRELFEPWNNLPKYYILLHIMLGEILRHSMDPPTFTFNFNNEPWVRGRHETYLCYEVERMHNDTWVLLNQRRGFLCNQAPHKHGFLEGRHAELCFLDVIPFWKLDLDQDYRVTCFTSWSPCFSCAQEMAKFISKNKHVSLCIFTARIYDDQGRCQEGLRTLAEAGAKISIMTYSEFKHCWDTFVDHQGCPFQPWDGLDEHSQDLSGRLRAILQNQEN
# Retinoic acid receptor RXR-alpha (Homo sapiens), sequence (P19793 whole entry, looked up): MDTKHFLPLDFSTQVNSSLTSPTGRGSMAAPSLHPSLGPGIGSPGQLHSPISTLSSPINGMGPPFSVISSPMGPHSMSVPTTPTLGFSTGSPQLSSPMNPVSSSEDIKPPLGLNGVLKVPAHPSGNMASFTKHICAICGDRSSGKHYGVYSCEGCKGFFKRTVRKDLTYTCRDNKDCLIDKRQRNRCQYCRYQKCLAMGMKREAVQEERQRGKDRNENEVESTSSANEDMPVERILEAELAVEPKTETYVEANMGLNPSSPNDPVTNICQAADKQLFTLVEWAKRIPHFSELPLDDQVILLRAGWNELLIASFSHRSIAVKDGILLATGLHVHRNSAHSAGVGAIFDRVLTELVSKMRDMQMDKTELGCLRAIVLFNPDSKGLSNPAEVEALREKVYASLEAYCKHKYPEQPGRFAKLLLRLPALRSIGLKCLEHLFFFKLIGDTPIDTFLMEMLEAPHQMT
# Bile acid receptor (Homo sapiens), sequence (Q96RI1 whole entry, looked up): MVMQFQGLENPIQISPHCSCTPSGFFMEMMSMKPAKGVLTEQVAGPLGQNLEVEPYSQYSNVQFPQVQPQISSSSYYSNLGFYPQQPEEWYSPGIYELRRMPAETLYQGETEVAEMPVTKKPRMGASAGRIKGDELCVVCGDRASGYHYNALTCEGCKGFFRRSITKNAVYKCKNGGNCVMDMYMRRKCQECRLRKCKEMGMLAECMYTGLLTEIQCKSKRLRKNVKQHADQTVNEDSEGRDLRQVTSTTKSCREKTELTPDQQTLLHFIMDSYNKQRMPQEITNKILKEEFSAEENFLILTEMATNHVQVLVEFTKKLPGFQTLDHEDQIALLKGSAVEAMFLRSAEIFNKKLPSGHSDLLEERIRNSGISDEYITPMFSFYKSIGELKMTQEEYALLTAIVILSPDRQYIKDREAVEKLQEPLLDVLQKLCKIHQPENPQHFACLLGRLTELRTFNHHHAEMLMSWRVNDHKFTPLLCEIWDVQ
# Estrogen receptor (Homo sapiens), sequence (P03372 whole entry, looked up): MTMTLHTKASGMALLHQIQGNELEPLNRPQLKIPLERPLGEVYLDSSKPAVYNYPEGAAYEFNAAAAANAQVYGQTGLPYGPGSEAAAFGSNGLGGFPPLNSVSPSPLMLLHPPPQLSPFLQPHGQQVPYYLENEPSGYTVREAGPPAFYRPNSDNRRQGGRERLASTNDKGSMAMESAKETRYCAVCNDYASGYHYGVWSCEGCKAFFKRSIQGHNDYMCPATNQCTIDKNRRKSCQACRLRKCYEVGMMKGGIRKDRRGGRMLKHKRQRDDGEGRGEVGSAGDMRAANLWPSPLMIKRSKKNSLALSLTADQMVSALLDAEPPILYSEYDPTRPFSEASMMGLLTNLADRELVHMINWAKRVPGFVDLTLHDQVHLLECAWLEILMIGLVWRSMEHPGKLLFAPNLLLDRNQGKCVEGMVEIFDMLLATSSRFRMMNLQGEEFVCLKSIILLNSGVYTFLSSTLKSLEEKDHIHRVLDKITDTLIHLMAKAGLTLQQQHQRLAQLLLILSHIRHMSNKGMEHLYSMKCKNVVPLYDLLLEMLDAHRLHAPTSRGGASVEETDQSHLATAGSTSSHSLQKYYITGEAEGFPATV
structure (smiles),measurement,setting,value
CCCCC(CC)COC(=O)CC(C(=O)OCC(CC)CCCC)S(=O)(=O)O (stereo not drawn),activation,[1],-0.211% (inactive)
same,outcome,[2],inactive
same,max response,[3],46.2%
same,outcome,[4],inactive
same,outcome,[5],inactive
same,outcome,[6],inactive
same,activity change % (negative = inhibition),[7],-5.51% (inactive)
IC(I)I,Potency,[8],inactive
same,activation,[1],16.8% (inactive) and -7.64% (inactive)
same,outcome,[2],inactive
same,max response,[3],3.49% and 21.3%
same,outcome,[4],inactive
same,outcome,[9],inactive
same,outcome,[10],inactive
same,max response,[11],19.8%
same,outcome,[12],inactive
same,outcome,[6],inactive
same,max response,[13],-9.02% and 2.26%
same,max response,[14],21.1% (inactive) and -13.8% (inactive)
same,activity change % (negative = inhibition),[7],1.7% (inactive) and 9.81% (inactive)
O=CCCCC=O,Potency,[15],inactive
same,Potency,[8],inactive
same,activation,[1],5.8% (inactive)
same,max response,[3],37.6%
same,outcome,[4],inactive
same,outcome,[5],inactive
same,max response,[11],18.3%
same,outcome,[12],inactive
same,outcome,[6],inactive
same,max response,[13],-9.66%
same,max response,[14],27.6% (inactive)
same,activity change % (negative = inhibition),[7],0.64% (inactive)
OCc1ccccc1O[C@@H]1O[C@H](CO)[C@@H](O)[C@H](O)[C@H]1O,outcome,[16],inactive
CC1=C(/C=C/C(C)=C/C=C/C(C)=C/CO)C(C)(C)CCC1,outcome,[16],inactive
same,Potency,[15],3.16 µM (active)
same,outcome,[9],inactive
same,outcome,[5],inactive
same,outcome,[6],inactive
same,max response,[13],23.5% and 17%
same,max response,[14],-17.7% (inactive) and -18.6% (inactive)
same,activity change % (negative = inhibition),[7],7.96% (inactive) and 4.62% (inactive)
C[C@H]1C[C@H]2[C@@H]3CCC4=CC(=O)C=C[C@]4(C)[C@@]3(F)[C@@H](O)C[C@]2(C)[C@@]1(O)C(=O)CO,outcome,[2],inactive
same,outcome,[6],inactive
same,max response,[13],8.66%
same,max response,[14],-12.7% (inactive)
Nc1ccn([C@H]2CS[C@@H](CO)O2)c(=O)n1,activation,[1],-2.07% (inactive)
same,outcome,[2],inactive
same,max response,[3],-4.56%
same,outcome,[4],inactive
same,outcome,[9],inactive
same,outcome,[5],inactive
same,max response,[11],1%
same,outcome,[12],inactive
same,outcome,[6],inactive
same,max response,[13],-4.12%
same,max response,[14],12.8% (inactive)
same,activity change % (negative = inhibition),[7],10.8% (inactive)
O=C(O)CC/C=C\CC[C@H]1[C@@H](N2CCCCC2)[C@@H](O)C[C@@H]1OCc1ccc(-c2ccccc2)cc1,outcome,[16],inactive
